One assay addresses Caspase-1 (Homo sapiens) (UniProt P29466). The assay is described as follows: NVS_ENZ_hCASP1: NovaScreen (NVS) Enzymatic Assay for human Caspase 1 (CASP1) (AID 2283132). The gist of the method: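 Cell-free enzymatic assay with E. coli-expressed recombinant protein; fluorescence intensity read 1 hour after dosing. Single-concentration duplicate screen at 25 uM, then concentration-response up to 50 uM; activity fitted relative to DMSO, loss of signal meaning inhibition.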

Assay [1] addresses human Acetylcholinesterase (AChE), ACHE (gene 43) (UniProt P22303). The assay is described as follows: NVS_ENZ_hAChE: NovaScreen (NVS) Enzymatic Assay for human Acetylcholinesterase (AChE) (AID 2283129). Summed up:
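Cell-free colorimetric enzyme-activity assay; compounds read 0.33 hour after dosing, loss of signal vs DMSO baseline. Primary screen in duplicate at 25 uM single concentration, with active compounds retested in concentration series.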

For assay [2], the target named is rat CYP2C12, Cyp2c12 (gene 25011) (UniProt P11510). The assay is described as follows: NVS_ADME_rCYP2C12: NovaScreen (NVS) CYP450-related Enzyme Activity (ADME) Assay for rat CYP2C12 (AID 2283119). The gist of the method:
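Cell-free recombinant rat CYP2C12 activity read by fluorescence 0.5 h after dosing; loss of signal versus acetonitrile control. Primary screen in duplicate at 10 uM; actives then run in concentration-response format.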

Another assay relates to rat CYP2C6, gene 293989. The assay is described as follows: NVS_ADME_rCYP2C6: NovaScreen (NVS) CYP450-related Enzyme Activity (ADME) Assay for rat CYP2C6 (AID 2283120). Summed up:
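Cell-free recombinant rat CYP2C6 with fluorogenic substrate, read by fluorescence 1 h after dosing; acetonitrile as negative control. Primary screen at 10 uM in duplicate, actives then in concentration-response up to 20 uM.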

In assay [3] the target is rat CYP2C13, Cyp2c13 (gene 171521) (UniProt P20814). The assay is described as follows: NVS_ADME_rCYP2C13: NovaScreen (NVS) CYP450-related Enzyme Activity (ADME) Assay for rat CYP2C13 (AID 2283121). Summed up:
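Recombinant rat CYP2C13 with fluorogenic substrate, 0.75 h cell-free incubation; primary screen in duplicate at 10 uM, actives followed in concentration series. Fluorescence loss relative to acetonitrile control indicates inhibition.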

Assay [4] addresses rat CYP2D1, Cyp2d1 (gene 266684) (UniProt P10633). The assay is described as follows: NVS_ADME_rCYP2D1: NovaScreen (NVS) CYP450-related Enzyme Activity (ADME) Assay for rat CYP2D1 (AID 2283122). On the procedure:
NVS_ADME_rCYP2D1 is a biochemical, single-readout assay that uses extracted gene-proteins in a cell-free assay. Measurements were taken 0.75 hour after chemical dosing in a 96-well plate.NVS_ADME_rCYP2D1 is one of one assay component(s) measured or calculated from the NVS_ADME_rCYP2D1 assay. It is designed to make measurements of enzyme activity, a form of enzyme reporter, as detected with fluorescence intensity signals by Fluorescence technology.Data from the assay component NVS_ADME_rCYP2D1 was analyzed into 1 assay endpoint. This assay endpoint, NVS_ADME_rCYP2D1, was analyzed in the positive analysis fitting direction relative to Acetonitrile as the negative control and baseline of activity. Using a type of enzyme reporter, loss-of-signal activity can be used to understand changes in the enzymatic activity as they relate to the gene Cyp2d1. Furthermore, this assay endpoint can be referred to as a primary readout, because this assay has produced multiple assay endpoints where this one serves a enzymatic activity function. To generalize the intended target to other relatable targets, this assay endpoint is annotated to the cyp intended target family, where the subfamily is xenobiotic metabolism.
Binding assays used specific radioligands (tritiated, iodinated) with non-radioactive competitive displacement ligands in agonist or antagonist protocols (as indicated) and various reference compounds and inhibitors to titrate specific binding to receptors and transporters. Most enzyme assays (CYPs, kinases, phosphatases, proteases, HDACs) used recombinant protein and specific substrates (fluorescence mostly, some colorimetric and radioactive) and inhibitors, followed by a biochemical separation of substrate and product. All assays for the biochemical HTS were initially run in duplicate at a single concentration (10 uM for CYP450 assays and 25 uM for all others). Assay-chemical combinations meeting a pre-defined threshold (e.g., 30% inhibition and other criteria defined below) were then run in singleton concentration-response format with maximum concentration of 20 uM for CYPs and 50 uM for all others. Each assay was run with positive and negative controls, and concurrent controls on every plate. The follow-up (secondary) screen tested active chemical-pairs in concentration series, as well as a few additional assays not tested in the primary screen, some selected negative inactives, and several cases re-run in the concentration series for confirmatory purposes.

For assay [5], the target named is human AMP-activated Protein Kinase, alpha 1 (AMPKa1), PRKAA1 (gene 5562) (UniProt Q13131). The assay is described as follows: NVS_ENZ_hAMPKa1: NovaScreen (NVS) Enzymatic Assay for human AMP-activated Protein Kinase, alpha 1 (AMPKa1) (AID 2283130). The gist of the method: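 Recombinant human AMPKα1 activity was measured cell-free by fluorescent substrate conversion with electrophoretic mobility-shift separation, 1 h after dosing. Duplicate single-point screening was at 25 uM; actives (≥30% inhibition) were retested in concentration-response up to 50 uM.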
Sequence of human AMP-activated Protein Kinase, alpha 1 (AMPKa1), PRKAA1 (gene 5562) (Q13131 whole entry, looked up): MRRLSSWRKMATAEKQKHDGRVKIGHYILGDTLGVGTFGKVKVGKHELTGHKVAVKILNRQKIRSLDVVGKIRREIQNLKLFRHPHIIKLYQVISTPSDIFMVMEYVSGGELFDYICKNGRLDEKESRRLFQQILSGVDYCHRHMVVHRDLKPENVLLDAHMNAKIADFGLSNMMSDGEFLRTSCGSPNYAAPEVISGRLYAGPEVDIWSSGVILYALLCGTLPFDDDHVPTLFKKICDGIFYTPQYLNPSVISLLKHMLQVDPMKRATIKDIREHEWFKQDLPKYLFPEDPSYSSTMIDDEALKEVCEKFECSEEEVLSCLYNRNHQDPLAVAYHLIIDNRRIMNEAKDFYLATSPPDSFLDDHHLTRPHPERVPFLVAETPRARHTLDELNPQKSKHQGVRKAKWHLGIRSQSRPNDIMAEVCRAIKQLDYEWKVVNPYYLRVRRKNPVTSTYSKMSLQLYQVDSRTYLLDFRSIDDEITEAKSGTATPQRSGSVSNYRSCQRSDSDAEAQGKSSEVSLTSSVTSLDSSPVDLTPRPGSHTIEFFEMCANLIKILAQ

For assay [6], the target named is human Caspase 2 (CASP2), CASP2 (gene 835) (UniProt P42575). The assay is described as follows: NVS_ENZ_hCASP2: NovaScreen (NVS) Enzymatic Assay for human Caspase 2 (CASP2) (AID 2283135). On the procedure: NVS_ENZ_hCASP2 is a biochemical, single-readout assay that uses extracted gene-proteins from E. coli in a cell-free assay. Measurements were taken 1 hour after chemical dosing in a 96-well plate.NVS_ENZ_hCASP2 is one of one assay component(s) measured or calculated from the NVS_ENZ_hCASP2 assay. It is designed to make measurements of enzyme activity, a form of enzyme reporter, as detected with fluorescence intensity signals by Fluorescence technology.Data from the assay component NVS_ENZ_hCASP2 was analyzed into 1 assay endpoint. This assay endpoint, NVS_ENZ_hCASP2, was analyzed in the positive analysis fitting direction relative to DMSO as the negative control and baseline of activity. Using a type of enzyme reporter, loss-of-signal activity can be used to understand changes in the enzymatic activity as they relate to the gene CASP2. Furthermore, this assay endpoint can be referred to as a primary readout, because this assay has produced multiple assay endpoints where this one serves a enzymatic activity function. To generalize the intended target to other relatable targets, this assay endpoint is annotated to the protease intended target family, where the subfamily is cysteine protease.
Sequence of human Caspase 2 (CASP2), CASP2 (gene 835) (P42575 whole entry, looked up): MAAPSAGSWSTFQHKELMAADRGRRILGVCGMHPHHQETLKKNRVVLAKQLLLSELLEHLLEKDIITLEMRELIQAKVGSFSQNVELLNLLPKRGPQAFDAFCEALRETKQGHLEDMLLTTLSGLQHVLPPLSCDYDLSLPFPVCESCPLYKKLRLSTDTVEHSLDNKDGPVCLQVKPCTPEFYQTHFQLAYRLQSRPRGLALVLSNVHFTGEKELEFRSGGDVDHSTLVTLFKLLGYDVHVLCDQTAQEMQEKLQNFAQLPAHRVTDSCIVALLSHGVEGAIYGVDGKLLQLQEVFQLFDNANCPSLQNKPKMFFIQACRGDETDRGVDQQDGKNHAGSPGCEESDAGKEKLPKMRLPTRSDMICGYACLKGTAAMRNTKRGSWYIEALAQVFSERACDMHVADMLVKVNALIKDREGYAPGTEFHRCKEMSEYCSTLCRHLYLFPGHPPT
Binding assays used specific radioligands (tritiated, iodinated) with non-radioactive competitive displacement ligands in agonist or antagonist protocols (as indicated) and various reference compounds and inhibitors to titrate specific binding to receptors and transporters. Most enzyme assays (CYPs, kinases, phosphatases, proteases, HDACs) used recombinant protein and specific substrates (fluorescence mostly, some colorimetric and radioactive) and inhibitors, followed by a biochemical separation of substrate and product. All assays for the biochemical HTS were initially run in duplicate at a single concentration (10 uM for CYP450 assays and 25 uM for all others). […]

Assay [7] addresses human Acid Phosphatase 1 (ACP1), ACP1 (gene 52) (UniProt P24666). The assay is described as follows: NVS_ENZ_hACP1: NovaScreen (NVS) Enzymatic Assay for human Acid Phosphatase 1 (ACP1) (AID 2283136). The gist of the method:
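Recombinant enzyme expressed in Sf9 cells, tested cell-free; activity read by fluorescence with electrophoretic mobility shift separation of substrate and product, 1.5 h after dosing. Primary screen in duplicate at 25 uM, actives then run in concentration series; loss of signal versus DMSO.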

Results filed as inconclusive are left out. Calls of active or inactive are those of the source. The calls were made as follows: active = hit-call score of the fitted dose curve at least 0.9, where 1 is the maximum; inconclusive = response in the unintended direction; inactive = score below 0.9.

Sequence of rat CYP2D1, Cyp2d1 (gene 266684) (P10633 whole entry, looked up): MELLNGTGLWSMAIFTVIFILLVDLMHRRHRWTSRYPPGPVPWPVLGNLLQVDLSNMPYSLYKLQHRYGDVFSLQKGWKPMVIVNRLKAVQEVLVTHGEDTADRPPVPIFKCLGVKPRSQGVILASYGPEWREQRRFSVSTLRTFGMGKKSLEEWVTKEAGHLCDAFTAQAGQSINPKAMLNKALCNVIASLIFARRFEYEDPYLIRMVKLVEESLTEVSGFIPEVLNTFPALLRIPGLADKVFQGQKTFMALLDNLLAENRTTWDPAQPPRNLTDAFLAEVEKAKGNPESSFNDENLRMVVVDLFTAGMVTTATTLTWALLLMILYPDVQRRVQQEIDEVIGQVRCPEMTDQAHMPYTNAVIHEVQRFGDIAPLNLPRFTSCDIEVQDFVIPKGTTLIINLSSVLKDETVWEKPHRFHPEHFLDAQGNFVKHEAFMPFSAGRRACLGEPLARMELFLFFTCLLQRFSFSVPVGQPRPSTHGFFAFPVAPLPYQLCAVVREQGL
Sequence of Caspase-1 (Homo sapiens) (P29466 whole entry, looked up): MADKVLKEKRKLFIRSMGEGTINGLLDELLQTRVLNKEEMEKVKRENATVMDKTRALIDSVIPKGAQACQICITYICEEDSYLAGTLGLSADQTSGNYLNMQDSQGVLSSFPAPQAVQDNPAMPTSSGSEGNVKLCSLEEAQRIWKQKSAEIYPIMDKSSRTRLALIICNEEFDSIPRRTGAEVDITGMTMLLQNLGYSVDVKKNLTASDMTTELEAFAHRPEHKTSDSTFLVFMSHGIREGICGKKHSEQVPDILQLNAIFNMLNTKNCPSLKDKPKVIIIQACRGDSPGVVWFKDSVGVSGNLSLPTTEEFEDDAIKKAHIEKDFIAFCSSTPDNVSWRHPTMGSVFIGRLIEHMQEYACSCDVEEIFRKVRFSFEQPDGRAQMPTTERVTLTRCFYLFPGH
Sequence of rat CYP2C13, Cyp2c13 (gene 171521) (P20814 whole entry, looked up): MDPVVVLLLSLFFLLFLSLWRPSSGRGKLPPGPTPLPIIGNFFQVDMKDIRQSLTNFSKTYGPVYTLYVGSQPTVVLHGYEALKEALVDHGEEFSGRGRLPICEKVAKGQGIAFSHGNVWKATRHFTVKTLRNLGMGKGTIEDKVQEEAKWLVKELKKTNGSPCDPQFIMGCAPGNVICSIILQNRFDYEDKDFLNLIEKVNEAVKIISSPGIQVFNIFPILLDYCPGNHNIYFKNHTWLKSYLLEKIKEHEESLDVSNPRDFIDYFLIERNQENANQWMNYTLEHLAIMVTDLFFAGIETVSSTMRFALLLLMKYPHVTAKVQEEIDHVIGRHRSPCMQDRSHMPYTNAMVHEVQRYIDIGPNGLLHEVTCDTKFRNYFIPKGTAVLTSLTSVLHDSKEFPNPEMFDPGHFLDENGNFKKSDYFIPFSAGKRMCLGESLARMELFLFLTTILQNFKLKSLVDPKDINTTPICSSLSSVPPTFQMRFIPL
Sequence of rat CYP2C12, Cyp2c12 (gene 25011) (P11510 whole entry, looked up): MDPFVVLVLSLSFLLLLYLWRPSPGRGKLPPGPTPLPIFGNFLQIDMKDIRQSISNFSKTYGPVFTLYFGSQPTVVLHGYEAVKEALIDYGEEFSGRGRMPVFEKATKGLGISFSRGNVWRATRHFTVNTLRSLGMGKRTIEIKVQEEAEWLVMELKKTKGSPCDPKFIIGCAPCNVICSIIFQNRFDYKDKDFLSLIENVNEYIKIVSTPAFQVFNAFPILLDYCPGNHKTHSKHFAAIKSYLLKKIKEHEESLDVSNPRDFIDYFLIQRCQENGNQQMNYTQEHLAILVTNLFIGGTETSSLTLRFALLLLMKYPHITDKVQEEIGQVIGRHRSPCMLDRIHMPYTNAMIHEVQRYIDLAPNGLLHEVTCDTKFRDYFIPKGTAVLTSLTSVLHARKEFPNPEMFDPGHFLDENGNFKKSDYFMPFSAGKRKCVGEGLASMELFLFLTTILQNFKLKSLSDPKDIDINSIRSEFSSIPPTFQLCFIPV
Sequence of human Acetylcholinesterase (AChE), ACHE (gene 43) (P22303 whole entry, looked up): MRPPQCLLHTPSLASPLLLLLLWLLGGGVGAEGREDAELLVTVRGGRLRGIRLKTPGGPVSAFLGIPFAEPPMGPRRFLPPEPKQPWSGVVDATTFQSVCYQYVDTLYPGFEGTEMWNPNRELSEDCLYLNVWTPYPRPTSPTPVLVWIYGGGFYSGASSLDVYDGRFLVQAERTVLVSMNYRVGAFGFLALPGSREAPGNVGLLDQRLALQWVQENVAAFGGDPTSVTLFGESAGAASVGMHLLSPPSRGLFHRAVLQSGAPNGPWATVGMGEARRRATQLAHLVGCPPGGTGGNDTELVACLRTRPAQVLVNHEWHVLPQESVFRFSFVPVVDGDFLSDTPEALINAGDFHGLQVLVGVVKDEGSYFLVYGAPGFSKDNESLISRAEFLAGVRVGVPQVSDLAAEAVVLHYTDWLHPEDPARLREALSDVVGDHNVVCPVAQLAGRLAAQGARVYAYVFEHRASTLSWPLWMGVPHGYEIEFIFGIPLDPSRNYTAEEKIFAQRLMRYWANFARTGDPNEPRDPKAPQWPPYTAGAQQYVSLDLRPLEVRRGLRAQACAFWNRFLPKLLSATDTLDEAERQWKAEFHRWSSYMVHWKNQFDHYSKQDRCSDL
Sequence of human Acid Phosphatase 1 (ACP1), ACP1 (gene 52) (P24666 whole entry, looked up): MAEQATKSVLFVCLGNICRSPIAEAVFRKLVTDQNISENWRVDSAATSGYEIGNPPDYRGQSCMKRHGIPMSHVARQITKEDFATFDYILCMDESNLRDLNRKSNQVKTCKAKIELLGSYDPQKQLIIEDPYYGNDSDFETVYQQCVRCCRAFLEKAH

Take `C#CC(C)(C)NC(=O)c1cc(Cl)cc(Cl)c1`: in the assay with Caspase-1 (Homo sapiens), the outcome was inactive.
For the molecule `COP(=O)(OC)SCn1c(=O)oc2cc(Cl)cnc21`, the AC50 in [1] was 6.65 µM (active).
As for `FC(F)C(F)(F)OCC(Cn1cncn1)c1ccc(Cl)cc1Cl` (centres undefined), the AC50 in assay [2] is 3.95 µM (active); in the assay on rat CYP2C6, gene 293989, 1.68 µM (active); in assay [3] it was 0.257 µM (active); in assay [4], 7.86 µM (active).
As for `CCOC(=O)CC(SP(=O)(OC)OC)C(=O)OCC` (centres undefined), the AC50 with rat CYP2C6, gene 293989 is 5.32 µM (active). Further, the molecule was called inactive in assay [3] and in assay [1].
Take `COc1cccc(C(=O)NN(C(=O)c2cc(C)cc(C)c2)C(C)(C)C)c1C`: in assay [3], the AC50 was 2.64 µM (active).
In the case of `CN(C)[C@@H]1C(=O)C(C(N)=O)=C(O)[C@@]2(O)C(=O)C3=C(O)c4c(O)cccc4[C@@](C)(O)[C@H]3[C@H](O)[C@@H]12`, the AC50 in [5] was 2.4 µM (active); in the assay with Caspase-1 (Homo sapiens), 11.6 µM (active); in [6], 10.8 µM (active); in [7], 23.1 µM (active).
Turning to `CCOP(=O)(SC(C)CC)N1CCSC1=O` (centres undefined), the AC50 in the assay with rat CYP2C6, gene 293989 is 5.01 µM (active).
Take `Cc1cc(C2CC2)nc(Nc2ccccc2)n1`: in assay [4], the AC50 is 6.96 µM (active). The outcome (in assay [5]; with Caspase-1 (Homo sapiens)) was inactive.
With `CC[C@H](C)[C@H]1O[C@]2(C=C[C@@H]1C)C[C@@H]1C[C@@H](C/C=C(\C)[C@@H](O[C@H]3C[C@H](OC)[C@@H](O[C@H]4C[C@H](OC)[C@@H](NC)[C@H](C)O4)[C@H](C)O3)[C@@H](C)/C=C/C=C3\CO[C@@H]4[C@H](O)C(C)=C[C@@H](C(=O)O1)[C@]34O)O2`, the figures for the AC50 in assay [3] and in [5] were 6.31 µM (active) and 14.6 µM (active), respectively.
Regarding `C[Si](Cn1cncn1)(c1ccc(F)cc1)c1ccc(F)cc1`, the AC50 was 4.13 µM (active) in assay [2]; 0.519 µM (active) with rat CYP2C6, gene 293989; 0.173 µM (active) in [3]; 4.3 µM (active) in assay [4].

The values above are taken from PubChem BioAssay (EPA / NIEHS).
